Molecules are shown by their SMILES. Unmarked numbers belong to inactive results. Inconclusive results are not listed. Calls of active or inactive are those of the source. Unless noted, calls follow the shape of the dose curve; as a rule, active = well fitted curve in the direction sought with a large enough effect in the repeat runs; inconclusive = weak or mixed curves; inactive = no such curve, though single readings can be large; an effect the other way counts as inactive or inconclusive.

Assay [1] can be described thus: qHTS assay to identify small molecule agonists of H2AX (AID 1224845; active = well fitted activation curve with a large enough effect in the signal ratio in the repeat runs, not every such curve was filed as active; the % refers to the signal ratio). In a few lines: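 Wild-type CHO-K1 cells, plated overnight, exposed 3hr at 37C to 15 concentrations (0.76% DMSO final). Lysed, then HTRF anti-pH2AX (S139) cryptate and anti-H2AX-d2 antibodies, 24 hr room temperature; 665/620 nm emission read.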
A general note: qHTS replaces the single test concentration by a dilution series.

Assay [2] can be described thus: qHTS assay to identify small molecule agonists of H2AX - cell viability counter screen (AID 1224847; calls by dose curve; also: top concentration of the series differs between compounds; nearly all actives have a fitted effect of over 30% in size). In a few lines: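 We seed wild-type CHO-K1 cells overnight, treat them for 3 hr at 37C with compounds in 15-concentration series, and quantify remaining viability by CellTiter-Glo luminescence.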
Assay [3] can be described thus: qHTS assay to identify small molecule antagonists of the estrogen related receptor (ERR) signaling pathway from Tox21 library (AID 1224848). Also: nearly all actives have a fitted effect of over 50% in size. Also: potency is read from the fitted curve at half-maximal effect. In outline:
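Luminescent reporter read-out (ONE-Glo) from NTP's ERR cell line after 18 h treatment at 37 C with DMSO-dissolved Tox21 compounds; cells pre-plated 6 h beforehand at 2,000 per well.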

Assay [4] in a line: qHTS assay to identify small molecule agonists of the estrogen related receptor (ERR) signaling pathway from Tox21 library (AID 1224849; calls by dose curve; also: nearly all actives have a fitted effect of over 15% in size). As to conditions: ERR reporter cell line, ONE-Glo luciferase, 18 h; at 92.4 µM (top of the series) unless noted. In outline:
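We plated ERR reporter cells, waited 6 h, added compounds in DMSO by pin tool and incubated them 18 h at 37 C. ONE-Glo was then added and luminescence read after 30 min.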

Assay [5] in a line: qHTS RealTime-Glo MT Cell Viability Assay in HepG2 cells - 24 hour (AID 1224867). Also: nearly all actives have a fitted effect of over 50% in size. In outline:
(§1)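 HepG2 suspension premixed with RealTime-Glo reagents is plated at 600 cells per well and left 5 h at 37 C/5% CO2. Compounds in DMSO then go in, and bioluminescence reflecting viable cell number is recorded over 40 h.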

The nature of assay [6]: qHTS RealTime-Glo MT Cell Viability Assay in HEK293 cells - 32 hour (AID 1224868). Also: nearly all actives have a fitted effect of over 50% in size. Also: potency is read from the fitted curve at half-maximal effect. In a few lines:
(§2)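 Reads taken at 0, 8, 16, 24, 32 and 40 h from the same wells. HEK293 cells (600/well) carried RealTime-Glo reagents from seeding, with compound added after a 5 h settle at 37 C.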

The nature of assay [7]: A CellTox Green Cytotoxicity Assay to monitor cytotoxicity in HEK293 cells - 0 hour (AID 1224869). Also: nearly all actives have a fitted effect of over 50% in size. In outline:
(§3)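 Each value comes from one timepoint of a single continuous run in which HEK293 cells with CellTox Green were exposed to compound for up to 40 h at 37 C, dye fluorescence rising with cell death.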

A short description of assay [8]: qHTS RealTime-Glo MT Cell Viability Assay in HepG2 cells - 40 hour (AID 1224870). Also: nearly all actives have a fitted effect of over 50% in size. In a few lines:
(§4)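 HepG2 cells (600/well) mixed with RealTime-Glo MT reagent, settled 5 h at 37 C/5% CO2 before compound addition. Nonlytic NanoLuc luminescence from viable-cell prosubstrate reduction read repeatedly during 40 h treatment at 37 C.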

A short description of assay [9]: A CellTox Green Cytotoxicity Assay to monitor cytotoxicity in HEK293 cells - 40 hour (AID 1224871). Also: nearly all actives have a fitted effect of over 45% in size. Also: potency is read from the fitted curve at half-maximal effect. In outline: as §3
The nature of assay [10]: qHTS RealTime-Glo MT Cell Viability Assay in HEK293 cells - 16 hour (AID 1224872). Also: nearly all actives have a fitted effect of over 50% in size. Also: potency is read from the fitted curve at half-maximal effect. In outline:
as §2

The nature of assay [11]: qHTS RealTime-Glo MT Cell Viability Assay in HepG2 cells - 8 hour (AID 1224873). Also: nearly all actives have a fitted effect of over 55% in size. In a few lines:
as §4

Assay [12] can be described thus: qHTS RealTime-Glo MT Cell Viability Assay in HEK293 cells - 40 hour (AID 1224874). Also: nearly all actives have a fitted effect of over 50% in size. Also: potency is read from the fitted curve at half-maximal effect. As to conditions: RealTime-Glo luminescence; max response: hits give low values. In outline: (§5)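 qHTS format; HEK293 cells with NanoLuc/prosubstrate reagent, 37 C/5% CO2 for 5 h pre-dosing; compounds 23 nL in DMSO; luminescence at each time point reflects viable cells.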
Assay [13] in a line: A CellTox Green Cytotoxicity Assay to monitor cytotoxicity in HepG2 cells - 16 hour (AID 1224876). Also: nearly all actives have a fitted effect of over 45% in size. In outline:
(§6)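 Continuous culture of HepG2 cells with a membrane-impermeant DNA dye; rising fluorescence marks dead cells. Compound exposure lasted up to 40 h at 37 C, with reads every 8 h from 0 h.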

Assay [14] in a line: A CellTox Green Cytotoxicity Assay to monitor cytotoxicity in HepG2 cells - 24 hour (AID 1224878). Also: nearly all actives have a fitted effect of over 45% in size. In outline:
as §6

A short description of assay [15]: qHTS RealTime-Glo MT Cell Viability Assay in HEK293 cells - 0 hour (AID 1224880). Also: top concentration of the series differs between compounds; nearly all actives have a fitted effect of over 45% in size. In a few lines:
as §5

Assay [16] in a line: A CellTox Green Cytotoxicity Assay to monitor cytotoxicity in HEK293 cells - 32 hour (AID 1224881). Also: nearly all actives have a fitted effect of over 40% in size. Also: potency is read from the fitted curve at half-maximal effect. In outline:
as §3

Assay [17] can be described thus: qHTS assay to identify small molecule agonists of the hypoxia (HIF-1) signaling pathway (AID 1224846; active = well fitted activation curve with a large enough effect in the signal ratio in the repeat runs, not every such curve was filed as active; the % refers to the signal ratio). In a few lines: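 Measured by blue/green FRET after loading CCF4-AM: beta-lactamase expressed from a hypoxia response element in ME-180 cells. Test agents were delivered in DMSO and left 17 hrs; cells had been plated 5 hrs earlier in low-serum (0.5% dialyzed FBS) medium.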

Assay [18] can be described thus: A CellTox Green Cytotoxicity Assay to monitor cytotoxicity in HEK293 cells - 24 hour (AID 1224875). Also: nearly all actives have a fitted effect of over 45% in size. In outline: as §3
Assay [19] can be described thus: qHTS RealTime-Glo MT Cell Viability Assay in HepG2 cells - 32 hour (AID 1224877). Also: nearly all actives have a fitted effect of over 55% in size. In a few lines:
as §1

The nature of assay [20]: A CellTox Green Cytotoxicity Assay to monitor cytotoxicity in HepG2 cells - 40 hour (AID 1224879). Also: nearly all actives have a fitted effect of over 40% in size. In outline:
as §6
% is scaled to controls: 0 for no effect and ±100 for the full control effect.

As for `S=C=NCc1ccccc1`, the Potency result in assay [1], in [2], in [3], in assay [5], in assay [7] and in assay [8] was “inactive” throughout. Moreover, the Potency entry in assay [11], in assay [13], in assay [14] and in assay [15] was “inactive” in each case. Further, in assay [4], the activity change, positive = activation was -18.1%. In addition, the Potency in [6] is 44.1 µM (active); in [9], 55.5 µM (active); in assay [10], 24.8 µM (active); in assay [12], 44.1 µM (active); in [16] it was 49.5 µM (active).

Take `CCOP(O)OCC`: the Potency entry in assay [1], in assay [5], in assay [6], in assay [7], in assay [8] and in assay [9] was “inactive” in each case. Further, the Potency result in [10], in assay [11], in [18], in assay [13], in assay [19] and in [14] was “inactive” throughout. Further, the Potency result in assay [20] and in assay [16] was “inactive” in each case. For the same compound, the compound was classed as inactive in assay [17]. The max response in assay [12] was 0.744%.

As for `CC(c1ccc(O)cc1)(c1ccc(O)cc1)c1ccc(O)cc1`, the Potency in [3] is 54.5 µM (active); in assay [6], 54.9 µM (active). In addition, the activity change, positive = activation in assay [4] is -42.4%. The Potency entry in assay [5], in assay [7], in [8], in assay [9], in assay [11] and in [18] was “inactive” throughout. Also, the Potency result in [13], in assay [19] and in [14] was “inactive” each time.

As for `c1cc2ccc3cccc4ccc(c1)c2c34`, the call in assay [17] was inactive. Further, the Potency result in assay [2], in assay [5], in [6], in assay [7], in [8] and in assay [10] was “inactive” each time. Also, the Potency result in assay [11], in [18], in assay [13], in assay [19], in assay [14] and in [15] was “inactive” throughout. The Potency in assay [3] is 50.9 µM (active). The activity change, positive = activation in [4] is -47.4%. Besides, the max response in assay [12] is -0.186%.

As for `C[C@@H]1CC[C@H]2[C@@H](C)C(=O)O[C@@H]3O[C@@]4(C)CC[C@@H]1[C@]32OO4`, in assay [17], the compound was called inactive. Besides, the Potency result in assay [2], in assay [5], in [6], in assay [7], in assay [8] and in assay [9] was “inactive” throughout. For the same compound, the Potency entry in assay [10], in [11], in assay [18], in assay [13], in assay [19] and in [14] was “inactive” in each case. Further, the Potency result in assay [20], in assay [15] and in assay [16] was “inactive” each time. Also, the Potency in assay [3] was 0.944 µM (active). In addition, the activity change, positive = activation in assay [4] is -38.3% [at 42.5 µM].

Consider `OC(c1ccc(Cl)cc1)(c1ccc(Cl)cc1)c1cccnc1`, for which the Potency entry in assay [1], in assay [7], in assay [8], in assay [9], in [18] and in assay [13] was “inactive” throughout. Besides, the Potency entry in assay [14], in [20] and in [15] was “inactive” throughout. For the same compound, the Potency in [3] was 48.6 µM (active); in [10], 38.9 µM (active); in assay [12] it was 38.9 µM (active). Further, in assay [4], the activity change, positive = activation is -55.6%.

Take `C[C@]12CC[C@H]3[C@@H](CCC4=CC(=O)CC[C@@H]43)[C@@H]1CC[C@@H]2OC(=O)CCC1CCCCC1`: the compound was classed as inactive in assay [17]. Also, the Potency entry in assay [5], in [6], in [7], in assay [8], in [9] and in assay [10] was “inactive” throughout. In addition, the Potency entry in assay [11], in [18], in assay [13], in [19], in assay [14] and in assay [20] was “inactive” in each case. Besides, the Potency result in assay [16] is “inactive”. Moreover, the max response in assay [12] is -18.6%.

For the origin of these results see PubChem BioAssay (Tox21).
